Compound activity from PubChem.
CYP2C19 inh: blockers of cytochrome P450 2C19 activity – biochemical, luminescence, ADME assay, primary screen | P33261 | CYP2C19 Supersomes, luciferin-H EGE luminescence, 30 min | inhibition, % at 5 µM | 96,000 tested, 21% active | AID 778, 2007;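 active = CYP2C19 inhibition above a set limit at 5 µM in the primary screen, cut at about 50% in these data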
CYP2C9 inhib: blockers of cytochrome P450 2C9 activity – biochemical, luminescence, ADME assay, primary screen; P11712; CYP2C9 Supersomes, luciferin-H conversion; inhibition, % at 5 µM; 96,000 tested, 20% active; AID 777, 2007;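 active = blocking of liver enzyme CYP2C9 beyond about 50% at 5 µM, limit read from the data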
Target sequence (P11712 whole entry, looked up): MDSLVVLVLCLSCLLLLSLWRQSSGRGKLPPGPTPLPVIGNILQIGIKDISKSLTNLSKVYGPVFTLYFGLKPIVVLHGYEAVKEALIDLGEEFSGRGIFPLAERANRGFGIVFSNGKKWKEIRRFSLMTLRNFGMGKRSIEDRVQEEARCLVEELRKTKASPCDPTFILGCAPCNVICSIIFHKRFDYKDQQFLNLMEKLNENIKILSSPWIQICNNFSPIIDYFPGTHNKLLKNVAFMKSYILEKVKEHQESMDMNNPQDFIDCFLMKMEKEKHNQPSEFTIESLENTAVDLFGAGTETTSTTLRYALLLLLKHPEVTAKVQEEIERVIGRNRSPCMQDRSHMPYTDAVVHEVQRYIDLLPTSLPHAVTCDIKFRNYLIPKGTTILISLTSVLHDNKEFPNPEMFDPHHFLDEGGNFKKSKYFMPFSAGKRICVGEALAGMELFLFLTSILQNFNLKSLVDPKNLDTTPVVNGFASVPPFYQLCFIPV
CYP2C9 act: human CYP2C9 activators, primary screen, biochemical, luminescence. 96,000 tested, 1.4% active. recombinant CYP2C9, luciferin-H conversion; stronger effect = higher value; factor 1 = untreated enzyme, 0 = blocked. Cytochrome P450 2C9 (Homo sapiens), P11712. activation factor at 5 µM;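 active = activation factor of 2 or more for CYP2C9 at a 5 µM dose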
PLAP act: PLAP enzyme activators, biochemical, luminescence, HTS; activation fold at 20 µM; purified PLAP enzyme, luminescent substrate read-out; stronger effect = higher value; 96,000 tested, 1.2% active; in the data active = activation fold above about 2
CYP2C19 act: human CYP2C19 activators, primary screen, biochemical, luminescence. Cytochrome P450 2C19 (Homo sapiens), P33261. recombinant CYP2C19, luciferin-H EGE luminescence; stronger effect = higher value; 0 = fully inhibited enzyme, 1 = untreated enzyme. activation factor at 5 µM. 96,000 tested, under 10 active. AID 1025, 2008;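 active = activation factor of at least 2 at 5 µM in the primary screen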
Hits are given with their value. Sampled rows, rich in hits. Any-hit rate of the full collection: about 31%.

Screening Cc1cc(C)c2c(=O)[nH]c(SCC(=O)Nc3ccc(N(C)C)cc3)nc2n1 returned CYP2C19 inh inactive, CYP2C9 inhib 58, CYP2C9 act inactive, PLAP act inactive and CYP2C19 act inactive.
For CN(C)c1ccc(C2NCC(CCl)O2)cc1 (configuration not stated) the results were CYP2C19 inh inactive, CYP2C9 inhib inactive, CYP2C9 act inactive, PLAP act inactive and CYP2C19 act inactive.
Screening Cc1cccc(NC(=O)CSc2nnc(-c3ccccc3)n2N)c1 returned CYP2C19 inh inactive, CYP2C9 inhib inactive, CYP2C9 act inactive, PLAP act inactive and CYP2C19 act inactive.
For CCCn1cnc2sc(C(N)=O)c(C)c2c1=O the results were CYP2C19 inh inactive, CYP2C9 inhib inactive, CYP2C9 act inactive, PLAP act inactive and CYP2C19 act inactive.
`CCOc1ccc(C(C)(C)C)cc1S(=O)(=O)N1CCOCC1` gave CYP2C19 inh 68, CYP2C9 inhib 50, CYP2C9 act inactive, PLAP act inactive and CYP2C19 act inactive.
Cn1c(SCC(=O)c2ccccc2)nnc1-c1cccc(N)c1 was read as CYP2C19 inh 95, CYP2C9 inhib inactive, CYP2C9 act inactive, PLAP act inactive and CYP2C19 act inactive.
`CCCN(CCO)Cc1ccc2ccccc2c1` gave CYP2C19 inh 52, CYP2C9 inhib inactive, CYP2C9 act inactive, PLAP act inactive and CYP2C19 act inactive.
For Cc1ccc(CNC(=O)c2ccccc2NS(C)(=O)=O)cc1 the results were CYP2C19 inh 55, CYP2C9 inhib 54, CYP2C9 act inactive, PLAP act inactive and CYP2C19 act inactive.
`C=CCn1c(CCNC(=O)c2cccs2)nnc1SCC(=O)Nc1cccc(C(C)=O)c1` gave CYP2C19 inh inactive, CYP2C9 inhib 74, CYP2C9 act inactive, PLAP act inactive and CYP2C19 act inactive.
For CCOC(=O)C(OC(=O)c1sc(=S)n(C)c1C)C(C)=O (configuration not stated) the results were CYP2C19 inh inactive, CYP2C9 inhib inactive, CYP2C9 act inactive, PLAP act inactive and CYP2C19 act inactive.
`CCSc1sccc1C1C(C#N)=C(N)N(c2cccnc2)C2=C1C(=O)CC(C)(C)C2` (configuration not stated) gave CYP2C19 inh 73.6, CYP2C9 inhib 59.9, CYP2C9 act inactive, PLAP act inactive and CYP2C19 act inactive.
O=C(NCCCN1CCC(Cc2ccccc2)CC1)C1CC(=O)N(C2CCCCCC2)C1 (configuration not stated) was read as CYP2C19 inh inactive, CYP2C9 inhib inactive, CYP2C9 act inactive, PLAP act inactive and CYP2C19 act inactive.
O=C(Nc1ccc(Cl)c(Cl)c1)N(CCCN1CCOCC1)Cc1cccs1 was read as CYP2C19 inh 88.7, CYP2C9 inhib 84.3, CYP2C9 act inactive, PLAP act inactive and CYP2C19 act inactive.
O=C(Cc1cccs1)N1CCN(c2ccccn2)CC1 was read as CYP2C19 inh 52.1, CYP2C9 inhib inactive, CYP2C9 act inactive, PLAP act inactive and CYP2C19 act inactive.
For O=C(c1ccccc1Nc1ccc(SC(F)F)cc1)N1CCCCCC1 the results were CYP2C19 inh 84, CYP2C9 inhib 60, CYP2C9 act inactive, PLAP act inactive and CYP2C19 act inactive.
`CCOC(=O)c1ccccc1NC(=O)CSc1nc2ccccc2o1` gave CYP2C19 inh inactive, CYP2C9 inhib inactive, CYP2C9 act inactive, PLAP act inactive and CYP2C19 act inactive.
`CCOc1cc(S(=O)(=O)NCc2ccccc2)ccc1F` gave CYP2C19 inh inactive, CYP2C9 inhib inactive, CYP2C9 act inactive, PLAP act inactive and CYP2C19 act inactive.
Screening CC1CC(C)CN(C(=O)c2cc(-c3ccccn3)nc3ccccc23)C1 (configuration not stated) returned CYP2C19 inh inactive, CYP2C9 inhib inactive, CYP2C9 act inactive, PLAP act inactive and CYP2C19 act inactive.
For O=C(CCCN1C(=O)c2ccccc2C1=O)NCC1CCCO1 (configuration not stated) the results were CYP2C19 inh inactive, CYP2C9 inhib inactive, CYP2C9 act inactive, PLAP act inactive and CYP2C19 act inactive.
For O=C(NC1CC2CCC(C1)N2C(=O)NCc1ccccc1)NC12CC3CC(CC(C3)C1)C2 (configuration not stated) the results were CYP2C19 inh inactive, CYP2C9 inhib inactive, CYP2C9 act inactive, PLAP act inactive and CYP2C19 act inactive.
Screening O=C(c1ccc(N2CCCCC2)c([N+](=O)[O-])c1)N1CCOCC1 returned CYP2C19 inh inactive, CYP2C9 inhib inactive, CYP2C9 act inactive, PLAP act inactive and CYP2C19 act inactive.
Screening COc1ccccc1-n1c(SCC(=O)Nc2ccccc2F)nc2[nH]ncc2c1=O returned CYP2C19 inh inactive, CYP2C9 inhib inactive, CYP2C9 act inactive, PLAP act inactive and CYP2C19 act inactive.
For COc1ccccc1N1CCN(Cc2nc3ccsc3c(=O)[nH]2)CC1 the results were CYP2C19 inh inactive, CYP2C9 inhib inactive, CYP2C9 act inactive, PLAP act inactive and CYP2C19 act inactive.
`COC(=O)c1[nH]c2c(c1C)C(=O)CC(c1cc(OC)ccc1OC)C2` (configuration not stated) gave CYP2C19 inh inactive, CYP2C9 inhib inactive, CYP2C9 act inactive, PLAP act inactive and CYP2C19 act inactive.
CCOC(=O)c1snc(-c2ccc(F)cc2)c1N was read as CYP2C19 inh inactive, CYP2C9 inhib inactive, CYP2C9 act inactive, PLAP act inactive and CYP2C19 act inactive.
CC(CCc1ccccc1)NC(=O)CN1CCN(Cc2ccc(Cl)cc2)C1=O (configuration not stated) was read as CYP2C19 inh 70.8, CYP2C9 inhib 55.8, CYP2C9 act inactive, PLAP act inactive and CYP2C19 act inactive.
O=C(CSc1nc2ccccc2s1)Nn1cnnc1 was read as CYP2C19 inh 76, CYP2C9 inhib 96, CYP2C9 act inactive, PLAP act inactive and CYP2C19 act inactive.
`c1ccc(N2CCN(c3nc(-c4ccccn4)nc4ccccc34)CC2)cc1` gave CYP2C19 inh inactive, CYP2C9 inhib 59, CYP2C9 act inactive, PLAP act inactive and CYP2C19 act inactive.
For CC(=O)N(Cc1ccc2c(c1)OCO2)C1CC(=O)N(CCc2ccccc2)C1=O (configuration not stated) the results were CYP2C19 inh 70, CYP2C9 inhib 53, CYP2C9 act inactive, PLAP act inactive and CYP2C19 act inactive.
Screening Cc1nc(SCC(=O)NC(=O)NCc2ccccc2)nc(C)c1C returned CYP2C19 inh 58.8, CYP2C9 inhib inactive, CYP2C9 act inactive, PLAP act inactive and CYP2C19 act inactive.
Cc1cc(C)n(C(=O)c2ccc(C)c(S(=O)(=O)N3CCCC3)c2)n1 was read as CYP2C19 inh 73, CYP2C9 inhib 55, CYP2C9 act inactive, PLAP act inactive and CYP2C19 act inactive.
For CCOC(=O)c1c(CN2CCCCC2)n(C)c2ccc(OC)c(S(=O)(=O)c3ccccc3)c12 the results were CYP2C19 inh inactive, CYP2C9 inhib inactive, CYP2C9 act inactive, PLAP act inactive and CYP2C19 act inactive.
CCOC(=O)c1oc2ccc(S(=O)(=O)n3nc(-c4ccc(OC)cc4)cc3N)cc2c1C was read as CYP2C19 inh inactive, CYP2C9 inhib 100, CYP2C9 act inactive, PLAP act inactive and CYP2C19 act inactive.
